Laboratory results taken from PubChem BioAssay (NCI).
This is part of a sample that, as a whole, favours compounds with a hit. Of some 83,000 tested, about 20% had one in any assay.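 48-hour exposure, single concentration, 96-well plates; percent growth endpoint where 0 means no net growth. Active: below 10.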 Values without a mark were called inactive. Active and inactive are the calls of the source.

Assays:
Test in all cases: NCI-60 one-dose screen, 48 h (100 = growth as untreated, 0 = no growth, -100 = all killed)
Details in all cases: 10 µM unless noted
SK-MEL-2 melanoma = tested on: SK-MEL-2 melanoma
EKVX NSCLC = tested on: EKVX NSCLC
SN12C renal = tested on: SN12C renal
UO-31 renal = tested on: UO-31 renal
TK-10 renal = tested on: TK-10 renal
ACHN renal = tested on: ACHN renal
A498 renal = tested on: A498 renal
MOLT-4 leukemia = tested on: MOLT-4 leukemia
CAKI-1 renal = tested on: CAKI-1 renal
CCRF-CEM leukemia = tested on: CCRF-CEM leukemia

Structure (SMILES) | growth (SK-MEL-2 melanoma) [%] | growth (EKVX NSCLC) [%] | growth (SN12C renal) [%] | growth (UO-31 renal) [%] | growth (TK-10 renal) [%] | growth (ACHN renal) [%] | growth (A498 renal) | growth (MOLT-4 leukemia) [%] | growth (CAKI-1 renal) [%] | growth (CCRF-CEM leukemia)
N#Cc1c(N)nn(C(=O)c2ccc(NC(=O)c3ccccn3)cc2)c1-c1ccc(Cl)cc1 | 79.3 | 49.2 | 35 | 54.3 | 24.6 | 12.9 | 51.1% | 52.9 | – | –
Cc1cc(NCc2cc(Nc3ccnc4cc(Cl)ccc34)ccc2F)nc(Cl)n1 | – | 39.4 | 37.2 | 30 | 38.1 | 46.6 | 41.3% | – | 56.5 | 42.8%
Cc1cc(NCCCCNc2ccnc3cc(Cl)ccc23)nc(Nc2ccc(C(=O)N3CCCC3)cc2)n1 | 91.2 | 79 | 70.4 | 75.4 | 115 | 60.7 | 62.6% | – | – | 2.01% (active)
COc1cc(C2CC(=O)Nc3c2c(C)nn3-c2nc3ccccc3[nH]2)c(OC)c(OC)c1OC (stereo unspecified) | 50 | 86.4 | 73.9 | 62.3 | 12.5 | 86.6 | -9.27% (active) | 20.3 | – | 39.6%
Cc1ccccc1NC(=O)N/C(N)=N/c1nc(C)c(C)s1 | 53.9 | 55 | 39.7 | 54.9 | 70.3 | 46.5 | -17.7% (active) | – | – | 13.3%
